# ClpP mod = qHTS Assay for Activators of ClpP | ATP-dependent Clp protease proteolytic subunit (Bacillus subtilis (strain 168)), P80244 | purified B. subtilis ClpP, FRET peptide cleavage, 20 min | Potency, µM (titrated, usually from 57.5 µM), without a hit: at the top dose activity change, negative = active | hit rate 1.9% among 340,000 | AID 651965, 2013; active = well fitted falling curve with a large enough effect; inconclusive = small, poorly fitted or top-dose-only effect; inactive = no such curve, though single readings can be large or run the other way; note: the source files actives as falling curves though it sought activators and does not explain the sign; nearly all actives have a fitted effect of over 65% in size
#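 Purified B. subtilis ClpP, 10 microg/mL final in Tris/HCl pH8 with KCl, BSA, glycerol and Tween-20, cleaved an Abz/nitrotyrosine-quenched decapeptide. Fluorescence (ex 320, em 430) was read at 0 and 20 min at room temperature. Delta was normalized to 5.8 microM ADEP and DMSO/no-enzyme controls.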
# TDP1 cell noCPT = qHTS for Inhibitors of human tyrosyl-DNA phosphodiesterase 1 (TDP1): qHTS in cells in absence of CPT; DT40 Tdp1-/- hTDP1 cells, no CPT, ATP luminescence, 48 h; Potency, µM (doses to about 46.2 µM), for the others: at the top dose activity change, negative = growth inhibition, most hits filed as inhibitors; hit rate 15% among 420,000; note: % is set by controls: 0 for no effect and ±100 for the full control effect; nearly all actives have a fitted effect of over 55% in size
#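 Readout: luminescence from CellTiter-Glo after 30 min in the dark at RT. Cells: DT40 Tdp1-/- with stable hTDP1, 400/well. Exposure: compounds alone, ≥48 hr, 37 °C.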
# TDP1 cell CPT = qHTS for Inhibitors of human tyrosyl-DNA phosphodiesterase 1 (TDP1): qHTS in cells in presence of CPT; chicken DT40 Tdp1-/-;hTDP1 cells + 20 nM CPT, ATP luminescence, 48 h; Potency, µM (titrated, usually from 46.2 µM), without a hit: at the highest dose activity change, negative = growth inhibition, actives largely listed as inhibitors; hit rate 12% among 420,000; AID 686979, 2013; note: % is set by controls: 0 for no effect and ±100 for the full control effect; nearly all actives have a fitted effect of over 55% in size
#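 Chicken DT40 Tdp1-/- cells complemented with human TDP1, 400 cells/well, exposed to compounds plus 20 nM camptothecin for at least 48 h at 37 C; viability read as ATP content by CellTiter-Glo luminescence.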
# TDP1 inh = qHTS Assay for Inhibitors of Tyrosyl-DNA Phosphodiesterase (TDP1); Tyrosyl-DNA phosphodiesterase 1 (Homo sapiens), Q9NUW8; recombinant TDP1, AlphaScreen DNA substrate cleavage; Potency, µM (top dose mostly 130 µM), for inactives: at the highest dose activity change, negative = inhibition, actives largely listed as inhibitors; hit rate 0.28% among 350,000; AID 485290, 2010; note: % is set by controls: 0 for no effect and ±100 for the full control effect; nearly all actives have a fitted effect of over 40% in size
# Target sequence (Q9NUW8 whole entry, looked up): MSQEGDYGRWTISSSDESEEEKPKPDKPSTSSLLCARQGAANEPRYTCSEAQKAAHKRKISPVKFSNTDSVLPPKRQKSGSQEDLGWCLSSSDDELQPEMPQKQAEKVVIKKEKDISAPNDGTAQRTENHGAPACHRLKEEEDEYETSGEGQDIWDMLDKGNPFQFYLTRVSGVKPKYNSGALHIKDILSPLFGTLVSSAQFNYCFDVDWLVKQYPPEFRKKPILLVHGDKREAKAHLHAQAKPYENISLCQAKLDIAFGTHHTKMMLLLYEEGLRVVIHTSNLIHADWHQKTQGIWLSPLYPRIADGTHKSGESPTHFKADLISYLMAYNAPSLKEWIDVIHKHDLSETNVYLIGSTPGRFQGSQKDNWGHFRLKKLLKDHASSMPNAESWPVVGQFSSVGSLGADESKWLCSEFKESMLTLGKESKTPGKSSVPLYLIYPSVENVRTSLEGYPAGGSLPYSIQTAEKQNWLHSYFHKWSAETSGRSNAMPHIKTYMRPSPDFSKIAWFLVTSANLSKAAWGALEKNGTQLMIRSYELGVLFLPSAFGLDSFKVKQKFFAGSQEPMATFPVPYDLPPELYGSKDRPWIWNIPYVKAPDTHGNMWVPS
#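 Steps: enzyme plus compound, 15 min RT; add biotin/phosphotyrosine-FITC oligonucleotide (15 nM final), react 5 min; add donor/acceptor beads (10 ug/ml final), 10 min; read AlphaScreen. Tdp1 at 1 nM final.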
# The depositor's hits bear a star; u = inconclusive; x = not tested or not shown. Hits are enriched below; roughly 17% of the tested compounds scored in any of these assays. Unless noted, calls come from the whole dose curve; as a rule, active = well fitted curve in the direction sought with a large enough effect; inconclusive = small, poorly fitted or top-dose-only effect, or another doubt; inactive = no such curve, though single readings can be large; an effect the other way counts as inactive or inconclusive. Potency is the fitted concentration of half-maximal effect.
SMILES,ClpP mod,TDP1 cell noCPT,TDP1 cell CPT,TDP1 inh
CSc1ccccc1OCc1cc(C(=O)N(Cc2nccn2C)C(C)C)no1,1%,u,18µM*,7%
Cc1ccc(-c2cn(-c3ccc(SC(F)F)cc3)c3[n+]2CCC3)cc1,-3%,0.46µM*,0.65µM*,-5%
FC(F)Sc1ccc(NC(=S)NCc2ccccc2)cc1,x,u,26µM*,-3%
C=C(C)c1ccc(C(C)(C)NC(=O)N(Cc2ccccc2)Cc2ccco2)cc1,-1%,16µM*,18µM*,2%
CCCCCCCc1cc2ccccc2c(=O)o1,x,x,x,2%
O=C(COC(=O)/C=C/c1ccc(OC(F)F)cc1)Nc1ccc(S(=O)(=O)N2CCCC2)cc1,-2%,-21%,5%,0%
O=C(Nc1ccc(F)cc1)OCCN1CCN(Cc2ccccc2)CCC1=O,1%,u,u,5%
Cc1cccc(C(=O)Nc2nnc(S(=O)(=O)N3CCCc4ccccc43)s2)c1,-6%,16µM*,u,5%
CCOC(=O)c1c(-c2ccc(C)o2)csc1NC(=S)NC(=O)c1ccccc1Br,-3%,u,16µM*,6%
O=C(N/N=C/c1ccc(N2CCCCC2)o1)C(O)(c1ccccc1)c1ccccc1,x,x,x,11%
CCOC(=O)C1(C)CCCCN1C(=O)c1ccc(F)c(C)c1 (centres undefined),0%,u,-66%,x
Fc1cccc(Cl)c1CSc1nnc(CN2CCOCC2)n1-c1ccccc1,1%,u,u,1%
CN1CCN(S(=O)(=O)c2ccc(NC(=S)NC(=O)c3ccc(Cl)cc3)cc2)CC1,-29%,u,u,11%
CC(C)(C)c1ccc(S(=O)(=O)N2CCN(C(=O)C3=COCCO3)CC2)cc1,0%,u,29µM*,-1%
Cc1ccc(NC(=O)CSc2[nH]c(=O)ncc2C)cc1,3%,-15%,u,5%
Cn1c(=O)c(-c2ccc(F)cc2)nc2cnc(Nc3ccccc3)nc21,x,-4%,-1%,x
O=C(CSc1nc2nn(-c3ccccc3)c(=O)c-2c2n1CCCCC2)c1ccc(O)c(O)c1,1%,u,u,-7%
O=C(c1ccc(N2CCN(C(=O)c3ccccc3Br)CC2)cc1)c1cccc(F)c1,-16%,26µM*,16µM*,6%
COC(=O)[C@H]1C[C@@H]1[C@H](NC(=O)c1cc(C)nn1C)c1ccccc1,x,x,x,-1%
COc1ccc2[nH]c3c(NCCC4=CCCCC4)ncnc3c2c1,x,2.9µM*,2.6µM*,6%
CCOC(=O)CC1=C(C(=O)OCC)C(c2ccncc2)C(C#N)=C(N)O1 (centres undefined),-2%,u,u,1%
CCc1ccc(S(=O)(=O)NCc2ccc3c(c2)CCN3C(=O)c2ccc(C)cc2)cc1,-3%,8.2µM*,7.3µM*,3%
Cc1ccc2c(CC(=O)Nc3ccc(S(=O)(=O)N4CCCCC4)cc3)coc2c1,-5%,u,u,4%
COC(=O)C(NC(=O)c1ccc(F)cc1)(Nc1ncc(S(=O)(=O)c2ccc([N+](=O)[O-])cc2)s1)C(F)(F)F (centres undefined),u,13µM*,16µM*,10%
COc1cc(CN2CCN(C(=O)c3ccc(-c4ccccc4)cc3)CC2)cc(OC)c1OC,0%,26µM*,21µM*,-3%
SMILES,ClpP mod,TDP1 cell noCPT,TDP1 cell CPT,TDP1 inh
CCc1ccc(-c2nc(CS(=O)CC(=O)NCCc3ccc(C)cc3)c(C)o2)cc1 (centres undefined),-5%,u,23µM*,6%
CCOc1ccc(CNC(=O)c2sc3ncnc(N(C)C4CCCCC4)c3c2C)cc1,-12%,u,16µM*,2%
COc1ccc(-c2nn(-c3ccccc3)cc2C(=O)n2nnc3ccccc32)cc1,-1%,-44%,21µM*,2%
CC1CC=CC2C1C(=O)N(Cc1ccccc1)C2c1ccc2ccccc2c1C=Cc1ccccc1 (centres undefined),x,x,x,6%
CC(C)Oc1ccc(CNC(=O)C2CCCCN2S(=O)(=O)c2ccc(F)cc2)cc1 (centres undefined),0%,-28%,-37%,5%
Cc1ccc(C(=O)N/N=C\c2ccc(-c3ccc([N+](=O)[O-])cc3)o2)cn1,x,u,0%,7%
COc1ccc(C2/C(=C(\O)c3ccc4c(c3)CC(C)O4)C(=O)C(=O)N2Cc2cccnc2)c(OC)c1 (centres undefined),-2%,4%,-3%,5%
CCc1nn(Cc2c(C)cc(C)cc2C)c(=O)c2cc3cc(C)ccc3n12,-2%,0%,-29%,-5%
COc1cc(-c2n[nH]c(=S)n2/N=C/c2cccn2C)cc(OC)c1OC,x,18µM*,u,x
Cc1cccc(CNC(=O)Nc2nnc([C@H]3C[C@H](O)[C@@H](CO)O3)s2)c1,1%,6%,-1%,x
CC(C)=CCc1c([C@@H]2CCc3ccc(O)cc3O2)cc2c(c1O)OC(C)(C)C=C2,-3%,u,u,x
C/C=C1\C(=O)C[C@H]2[C@@H]3CCC4=CC(=O)CC[C@]4(C)[C@H]3CC[C@]12C,x,x,x,9%
Cc1nc([N+](=O)[O-])c(N2CCN(C)CC2)n1Cc1ccccc1,-2%,-23%,-7%,6%
COC(=O)C[C@@H]1OC[C@H](Cc2ccccc2)N1S(=O)(=O)c1ccc(C)cc1,0%,u,u,x
COc1ccc(CC(N)c2csc(NC(=O)NCCc3ccc(OC)c(OC)c3)n2)cc1 (centres undefined),0%,u,18µM*,x
O=C(OCCCOC(=O)c1ccccc1O)c1ccccc1O,x,x,x,18µM*
COc1cccc(CN(C)C(=O)c2cc(S(=O)(=O)N3CCN(c4ccccc4)CC3)ccc2Cl)c1,-1%,16µM*,23µM*,-12%
Cc1ccc(NC(=O)COC(=O)C2CC(=O)N(Cc3ccccc3)C2)cc1S(=O)(=O)N(C)C (centres undefined),-1%,1%,15%,1%
COc1ccc2[nH]c(=O)c(C(c3nnnn3CC3CCCO3)N3CCc4ccccc4C3)cc2c1 (centres undefined),32µM*,-13%,-23%,4%
CCOc1ccccc1C1CC(=O)Nc2cc(OC)c(OC)cc21 (centres undefined),2%,u,u,6%
COc1ccc2c(=O)c(-c3ccc(OC)c(OC)c3)coc2c1,3%,-22%,u,1%
